Hits are enriched below; roughly 22% of the tested compounds scored in any of these assays.
CYP2C9 inhib: blockers of cytochrome P450 2C9 activity – biochemical, luminescence, ADME assay, primary screen. 96,000 compounds, 20% hits. inhibition, % at 5 µM. CYP2C9 Supersomes, luciferin-H conversion. P11712;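 active = blocking of liver enzyme CYP2C9 beyond about 50% at 5 µM, limit read from the data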
Target sequence (P11712 whole entry, looked up): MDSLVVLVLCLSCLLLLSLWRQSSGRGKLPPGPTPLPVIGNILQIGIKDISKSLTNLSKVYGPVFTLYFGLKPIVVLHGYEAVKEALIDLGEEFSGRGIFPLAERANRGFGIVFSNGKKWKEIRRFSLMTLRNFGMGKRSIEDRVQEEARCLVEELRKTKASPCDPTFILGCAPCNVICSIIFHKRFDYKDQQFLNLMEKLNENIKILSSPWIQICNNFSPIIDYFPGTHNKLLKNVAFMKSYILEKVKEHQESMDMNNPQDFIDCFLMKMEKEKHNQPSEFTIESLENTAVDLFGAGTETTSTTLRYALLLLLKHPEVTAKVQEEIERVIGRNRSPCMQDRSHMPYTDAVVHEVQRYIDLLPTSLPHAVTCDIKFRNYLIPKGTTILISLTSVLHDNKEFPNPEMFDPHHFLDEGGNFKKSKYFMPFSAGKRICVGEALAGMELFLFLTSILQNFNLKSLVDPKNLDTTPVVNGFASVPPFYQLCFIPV
CYP2C19 activ: human CYP2C19 activators, primary screen, biochemical, luminescence; AID 1025, 2008; Cytochrome P450 2C19 (Homo sapiens), P33261; activation factor at 5 µM; recombinant CYP2C19, luciferin-H EGE luminescence; hits give high values; 0 = fully inhibited enzyme, 1 = untreated enzyme; 96,000 tested, under 10 active;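 active = activation factor of at least 2 at 5 µM in the primary screen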;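 also: 0 = wells with 2.5 mM tranylcypromine and 1 = vehicle-only wells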
CYP2C9 act: human CYP2C9 activators, primary screen, biochemical, luminescence. recombinant CYP2C9, luciferin-H conversion; hits give high values; factor 1 = untreated enzyme, 0 = blocked. activation factor at 5 µM. 96,000 compounds, 1.4% hits. AID 1024, 2008;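 active = activation factor of 2 or more for CYP2C9 at a 5 µM dose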;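 also: 0 = sulfaphenazole-blocked wells and 1 = vehicle-only wells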
Measles CPE: compounds protecting cells from measles virus cytopathic effect, primary screen, measles RdRp inhibitor project, single point, MLSMR library, absorbance; AID 841, 2007; 140,000 compounds, 1.5% hits; protection (pct of control), % at 4 µM; Measles virus-infected cells, CPE protection; in the data active = protection mostly above about 24%, no sharp cut-off; inactive = mostly below about 26%
CYP2C19 inh: blockers of cytochrome P450 2C19 activity – biochemical, luminescence, ADME assay, primary screen | 96,000 compounds, 21% hits | inhibition, % at 5 µM | CYP2C19 Supersomes, luciferin-H EGE luminescence, 30 min | AID 778, 2007 | P33261;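 active = CYP2C19 inhibition above a set limit at 5 µM in the primary screen, cut at about 50% in these data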;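 also: plate controls were negative control wells for no effect and 2.5 mM tranylcypromine positive control for full effect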
* hit, by the source's call.

Screening CC(C)c1ccc(CNC(=O)CSCC(=O)Nc2ccc3ccccc3c2)cc1 returned CYP2C9 inhib 3.6, CYP2C19 activ 1.1, CYP2C9 act 1, Measles CPE -1.1 and CYP2C19 inh -8.9.
For COc1cc2[nH]c(=O)n(CCC(=O)N3CCN(c4cccc(C)c4C)CC3)c(=O)c2cc1OC the results were CYP2C9 inhib 34.1, CYP2C19 activ 0.8, CYP2C9 act 0.7, Measles CPE 5.8 and CYP2C19 inh 15.1.
`Cc1ccc2nc(SCc3ccc([N+](=O)[O-])cc3)[nH]c2c1` gave Measles CPE 6.9.
`Cn1c(=O)cc(SCC(=O)Nc2cccnc2)c2ccccc21` gave CYP2C9 inhib -102.3, CYP2C19 activ 0.8, CYP2C9 act 2*, Measles CPE 5.4 and CYP2C19 inh 17.6.
Cc1ccc(C(=O)N/C(=C/c2cccs2)C(=O)N2CCCCCC2)cc1 was read as CYP2C9 inhib 51.1*, CYP2C19 activ 0.7, CYP2C9 act 0.5, Measles CPE 5.5 and CYP2C19 inh 31.6.
O=C(Nc1ccccc1C(=O)Nc1ccc2c(c1)OCO2)c1ccco1 was read as CYP2C9 inhib 97.3*, CYP2C19 activ 0.5, CYP2C9 act 0, Measles CPE 24.9* and CYP2C19 inh 50.6*.
Screening CCC(C)NC(=O)C1CCN(S(=O)(=O)N2CCCC2)CC1 (centres undefined) returned CYP2C9 inhib -0.4, CYP2C19 activ 1.1, CYP2C9 act 1, Measles CPE 5.8 and CYP2C19 inh -5.3.
COC(=O)CSc1nc(N)c(C#N)c(C(C)C)c1C#N was read as CYP2C9 inhib 47.8, CYP2C19 activ 0.4, CYP2C9 act 0.5, Measles CPE 4.9 and CYP2C19 inh 59.4*.
For O=C(NCc1cccs1)C1CCCN1S(=O)(=O)c1ccccc1F (centres undefined) the results were CYP2C9 inhib 33.3, CYP2C19 activ 0.5, CYP2C9 act 0.7, Measles CPE 5.9 and CYP2C19 inh 52.7*.
For CCN1CCN(C(=O)CCCCCn2c(=O)[nH]c3cc(C(=O)OC)ccc3c2=O)CC1 the results were CYP2C9 inhib -3.3, CYP2C19 activ 1, CYP2C9 act 1, Measles CPE 21.4 and CYP2C19 inh 4.8.
CC(C)c1nc(NCC2CCCO2)c(C#N)c2c1COC(C)(C)C2 (centres undefined) was read as CYP2C9 inhib 81.7*, CYP2C19 activ 0.5, CYP2C9 act 0.2, Measles CPE 4.6 and CYP2C19 inh 53.7*.
CC(=O)c1cnc2nc(C(F)(F)F)nn2c1C was read as CYP2C9 inhib -10.2, CYP2C19 activ 1, CYP2C9 act 1.1, Measles CPE 19.7 and CYP2C19 inh -1.0.
For CCOC(=O)Cn1c(=O)oc2cc(S(=O)(=O)N(CCN(C)C)Cc3ccccc3)ccc21 the results were CYP2C9 inhib 8.6, CYP2C19 activ 1, CYP2C9 act 0.9, Measles CPE 7.7 and CYP2C19 inh -4.3.
`Cc1csc(NC(=O)C(Cc2ccccc2)n2cccc2)n1` (centres undefined) gave CYP2C9 inhib 62.6*, CYP2C19 activ 0.6, CYP2C9 act 0.4, Measles CPE 1.8 and CYP2C19 inh 37.1.
For O=C(OCC1CC(c2ccccn2)=NO1)c1ccc(Br)cc1 (centres undefined) the results were CYP2C9 inhib 81.7*, CYP2C19 activ 0.2, CYP2C9 act 0.2, Measles CPE 19.5 and CYP2C19 inh 76.9*.
CCn1c(=O)c2c(n3cnnc13)-c1ccccc1CC21CCCCC1 was read as CYP2C9 inhib 27.3, CYP2C19 activ 0.8, CYP2C9 act 0.7, Measles CPE 9.9 and CYP2C19 inh 16.4.
`COc1ccccc1CC(=O)Nc1ccc2c(c1)CCC2` gave Measles CPE 5.1.
`COc1ccc(CCNC(=O)C2CCCN2C(=O)Nc2cccc(C(C)=O)c2)cc1OC` (centres undefined) gave CYP2C9 inhib -12.9, CYP2C19 activ 1, CYP2C9 act 1.1, Measles CPE 5.6 and CYP2C19 inh -2.0.
For COCCn1c(SCC(=O)N(C(C)C)C(C)C)nnc1-c1cc2ccccc2cc1O the results were CYP2C9 inhib 21.2, CYP2C19 activ 0.8, CYP2C9 act 0.8, Measles CPE 3.2 and CYP2C19 inh 15.9.
Screening C=C(C)CC1Nc2ccccc2NC1CC(=C)C (centres undefined) returned CYP2C9 inhib -9.3, CYP2C19 activ 0.8, CYP2C9 act 1.1, Measles CPE -0.1 and CYP2C19 inh 16.3.
For Cc1ccc(N/C(C(Cl)=C(Cl)Cl)=C(/Cl)[N+](=O)[O-])c(C)c1 the results were Measles CPE 9.1.
For Cc1nc(Cl)c(C#N)cc1-c1ccccc1 the results were CYP2C9 inhib 19.6, CYP2C19 activ 0.1, CYP2C9 act 0.8, Measles CPE 0.8 and CYP2C19 inh 85.9*.
Screening O=C(c1nnc(-c2ccncc2)o1)c1ccccc1Cl returned CYP2C9 inhib 38.4, CYP2C19 activ 0.2, CYP2C9 act 0.6, Measles CPE 15.7 and CYP2C19 inh 83.6*.
CCOC(=O)c1ccc(N2C(=O)CC(N(Cc3ccc4c(c3)OCO4)C(=O)Nc3ccccc3)C2=O)cc1 (centres undefined) was read as CYP2C9 inhib 89.2*, CYP2C19 activ 0.2, CYP2C9 act 0.1, Measles CPE 5.0 and CYP2C19 inh 81.1*.
`CC1CCCCN1C(=O)c1cc(-c2ccc(Cl)c(Cl)c2)on1` (centres undefined) gave CYP2C9 inhib 9.4, CYP2C19 activ 1, CYP2C9 act 0.9, Measles CPE 45.7* and CYP2C19 inh -2.8.
`Cc1ccc(S(=O)(=O)Nc2ccc(S(=O)(=O)NC(C)(C)C)cc2)cc1` gave CYP2C9 inhib 86.6*, CYP2C19 activ 0.5, CYP2C9 act 0.1, Measles CPE 1.8 and CYP2C19 inh 48.1.
`O=S(=O)(/N=C(\Nc1ccc(F)cc1)C(F)(F)F)c1ccccc1` gave CYP2C9 inhib 55.9*, CYP2C19 activ 1, CYP2C9 act 0.4, Measles CPE 4.9 and CYP2C19 inh -3.8.
`O=C(CSc1nnc(-c2ccccc2)o1)c1ccc2c(c1)OCCO2` gave CYP2C9 inhib 14.9, CYP2C19 activ 0.9, CYP2C9 act 0.9, Measles CPE 1.3 and CYP2C19 inh 10.7.
`COc1ccc(C2c3c(oc4ccccc4c3=O)C(=O)N2Cc2ccncc2)cc1` (centres undefined) gave CYP2C9 inhib 59.0*, CYP2C19 activ 0.6, CYP2C9 act 0.4, Measles CPE 14.0 and CYP2C19 inh 40.6.
`O=S(=O)(NCc1ccc2c(c1)OCO2)c1cccc(S(=O)(=O)N2CCOCC2)c1` gave CYP2C9 inhib 34.9, CYP2C19 activ 0.3, CYP2C9 act 0.7, Measles CPE 27.7 and CYP2C19 inh 74.6*.
O=C1/C(=C/c2cccnc2)Oc2cc(OS(=O)(=O)c3ccc(Cl)cc3)ccc21 was read as CYP2C9 inhib 50.5*, CYP2C19 activ 0.7, CYP2C9 act 0.5, Measles CPE 14.7 and CYP2C19 inh 26.0.
For COc1ccccc1Oc1ccc(S(=O)(=O)NCc2ccccn2)cc1 the results were CYP2C9 inhib 28.4, CYP2C19 activ 0.6, CYP2C9 act 0.7, Measles CPE 13.5 and CYP2C19 inh 44.0.
COc1cc(SC)ccc1C(=O)Nc1ccc2c(c1)OCCO2 was read as CYP2C9 inhib 57.8*, CYP2C19 activ 0.1, CYP2C9 act 0.4, Measles CPE 3.7 and CYP2C19 inh 90.8*.
Screening CCOC(=O)c1sc2ccc(S(=O)(=O)N3CC(C)CC(C)C3)cc2c1N (centres undefined) returned Measles CPE 3.0.
C1CCC(C(CC2CCCCN2)C2CCCCC2)CC1 (centres undefined) was read as Measles CPE 11.9.

From PubChem
